Measured values: PubChem BioAssay AID1159580 (chemical genetic matrix, 2015)
Several values for one entry are separate records, joined by “and”; a condition that tells them apart may be missing. Equal values may be shown once. Hit rate of the full screen: of about 5,500 compounds, about 2,000 (36%) were called active. About 18% were inconclusive and are not listed. Cut-off read from the data, not from the text of the source: active = normalized growth mostly below about 0.91 (no sharp cut-off); inconclusive = no clear call, values can overlap the other calls; inactive = mostly above about 0.92. The list shows a part of the results.

Assay: chemical genetic growth profiling, strain panel (AID 1159580);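 note: tested at 20 µM; growth read once vehicle control cultures reached saturation at 30 °C; 1 = growth at the plate median or of vehicle wells; lower values mean less growth of the strain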
Settings: S. cerevisiae deletion strains, growth OD

Measured: normalized growth

O=c1c(O)cccc2cc(O)c(O)c(O)c12
active: locus YAL021C, strain ccr4, hits give low values 0.082 | locus YAL026C, strain drs2, hits give low values 0.425 | locus YAL030W, strain snc1, hits give low values 0.884 | locus YBL061C, strain skt5, hits give low values 0.798 | locus YBR009C, strain hhf1, hits give low values 0.76 | locus YBR023C, strain chs3, hits give low values 0.668 | locus YBR171W, strain sec66, hits give low values 0.881 | locus YBR229C, strain ROT2, hits give low values 0.844 | locus YBR231C, strain swc5, hits give low values 0.623 | locus YBR279W, strain paf1, hits give low values 0.856 | locus YCL011C, strain gbp2, hits give low values 0.859 | locus YCL016C, strain dcc1, hits give low values 0.858 | locus YCL029C, strain bik1, hits give low values 0.443 | locus YCL061C, strain MRC1, hits give low values 0.833 | locus YCL069W, strain vba3, hits give low values 0.858 | locus YCR088W, strain abp1, hits give low values 0.875 | locus YDL035C, strain GPR1, hits give low values 0.678 | locus YDL074C, strain BRE1, hits give low values 0.497 | locus YDL101C, strain DUN1, hits give low values 0.457 | locus YDL185W, strain tfp1, hits give low values 0.501 | locus YDL192W, strain arf1, hits give low values 0.742 | locus YDR069C, strain doa4, hits give low values 0.166 | locus YDR101C, strain arx1, hits give low values 0.479 | locus YDR137W, strain rgp1, hits give low values 0.126 | locus YDR159W, strain sac3, hits give low values 0.149 | locus YDR162C, strain NBP2, hits give low values 0.515 | locus YDR195W, strain ref2 0.692 | locus YDR297W, strain sur2, hits give low values 0.877 | locus YDR318W, strain mcm21, hits give low values 0.885 | locus YDR334W, strain swr1, hits give low values 0.515 | locus YDR335W, strain msn5, hits give low values 0.18 | locus YDR388W, hits give low values 0.855 | locus YDR392W, strain spt3, hits give low values 0.738 | locus YDR502C, strain sam2, hits give low values 0.569 | locus YEL003W, strain gim4, hits give low values 0.671 | locus YEL037C, strain rad23, hits give low values 0.716 | locus YEL061C, strain CIN8 (second series), hits give low values 0.878 | locus YER015W, strain faa2, hits give low values 0.593 | locus YER016W, strain bim1, hits give low values 0.904 | locus YER111C, strain swi4, hits give low values 0.22 | locus YER155C, strain BEM2 (second series), hits give low values 0.489 | locus YER155C, strain BEM2, hits give low values 0.664 | locus YER167W, strain BCK2, hits give low values 0.865 | locus YFR010W, strain ubp6, hits give low values 0.509 | locus YGL078C, strain dbp3, hits give low values 0.841 | locus YGL086W, strain mad1, hits give low values 0.758 | locus YGL167C, strain pmr1, hits give low values 0.757 | locus YGL173C, strain kem1, hits give low values 0.497 | locus YGL248W, strain PDE1, hits give low values 0.775 | locus YGL253W, strain hxk2, hits give low values 0.71 | locus YGR135W, strain pre9, hits give low values 0.822 | locus YGR252W, strain gcn5, hits give low values 0.716 | locus YHR013C, strain ard1, hits give low values 0.577 | locus YHR027C, strain rpn1, hits give low values 0.554 | locus YHR030C, strain SLT2, hits give low values 0.898 and 0.73 | locus YHR079C, strain IRE1 (second series), hits give low values 0.182 | locus YHR079C, strain IRE1, hits give low values 0.654 | locus YHR129C, strain ARP1, hits give low values 0.693 | locus YHR142W, strain chs7, hits give low values 0.536 | locus YHR200W, strain rpn10, hits give low values 0.817 | locus YIL066C, strain RNR3, hits give low values 0.768 | locus YIL073C, strain SPO22, hits give low values 0.508 | locus YIL125W, strain kgd1, hits give low values 0.783 | locus YIR030C, strain dcg1, hits give low values 0.812 | locus YJL092W, strain hpr5, hits give low values 0.9 | locus YJL095W, strain BCK1 (second series), hits give low values 0.754 | locus YJL095W, strain BCK1, hits give low values 0.105 and 0.759 | locus YJL115W, strain asf1, hits give low values 0.894 | locus YJL129C, strain trk1, hits give low values 0.547 | locus YJL134W, strain LCB3, hits give low values 0.872 | locus YJL154C, strain vps35, hits give low values 0.816 | locus YJL164C, strain tpk1, hits give low values 0.714 | locus YJL166W, strain qcr8, hits give low values 0.802 | locus YJL187C, strain SWE1 (second series), hits give low values 0.22 | locus YJL187C, strain SWE1, hits give low values 0.813 | locus YJR066W, strain TOR1, hits give low values 0.684 | locus YJR075W, strain HOC1, hits give low values 0.82 | locus YKL009W, strain mrt4, hits give low values 0.345 | locus YKL068W, hits give low values 0.928 | locus YKL085W, strain MDH1 (second series), hits give low values 0.818 | locus YKL085W, strain MDH1, hits give low values 0.818 | locus YKL160W, strain elf1, hits give low values 0.853 | locus YKR001C, strain vps1, hits give low values 0.818 | locus YKR026C, strain gcn3, hits give low values 0.915 | locus YLL001W, strain dnm1, hits give low values 0.699 | locus YLL026W, hits give low values 0.841 | locus YLL041C, strain sdh2, hits give low values 0.902 | locus YLR027C, strain aat2, hits give low values 0.815 | locus YLR039C, strain RIC1, hits give low values 0.481 | locus YLR058C, strain SHM2, hits give low values 0.22 | locus YLR113W, strain HOG1, hits give low values 0.51 | locus YLR221C, strain rsa3, hits give low values 0.78 | locus YLR258W, strain gsy2, hits give low values 0.83 | locus YLR262C, strain YPT6 (second series), hits give low values 0.485 | locus YLR268W, strain sec22, hits give low values 0.515 | locus YLR320W, strain mms22, hits give low values 0.595 | locus YLR330W, strain CHS5, hits give low values 0.852 | locus YLR342W, strain FKS1 (second series), hits give low values 0.564 | locus YLR342W, strain FKS1, hits give low values 0.764 | locus YLR357W, strain rsc2, hits give low values 0.632 | locus YLR370C, strain arc18, hits give low values 0.656 | locus YLR371W, strain rom2, hits give low values 0.746 | locus YLR384C, strain iki3, hits give low values 0.799 | locus YLR418C, strain cdc73, hits give low values 0.458 | locus YML016C, strain PPZ1, hits give low values 0.583 | locus YML032C, strain rad52, hits give low values 0.522 | locus YML120C, strain ndi1, hits give low values 0.0997 | locus YML124C, strain tub3, hits give low values 0.839 | locus YMR058W, strain fet3, hits give low values 0.179 | locus YMR129W, hits give low values 0.919 | locus YMR205C, strain PFK2, hits give low values 0.511 | locus YMR223W, strain ubp8, hits give low values 0.838 | locus YMR231W, strain pep5, hits give low values 0.183 | locus YMR307W, strain GAS1, hits give low values 0.586 | locus YNL067W, strain RPL9B, hits give low values 0.699 | locus YNL071W, strain lat1, hits give low values 0.833 | locus YNL153C, strain GIM3, hits give low values 0.511 | locus YNL183C, strain NPR1, hits give low values 0.66 | locus YNL209W, strain ssb2, hits give low values 0.398 | locus YNL233W, strain BNI4, hits give low values 0.741 | locus YNL248C, strain rpa49, hits give low values 0.811 | locus YNL250W, strain rad50, hits give low values 0.76 | locus YNL271C, strain bni1, hits give low values 0.841 | locus YNL322C, strain KRE1 (second series), hits give low values 0.237 | locus YNR049C, strain mso1, hits give low values 0.898 | locus YNR052C, strain pop2, hits give low values 0.185 | locus YOL006C, strain TOP1, hits give low values 0.423 | locus YOL147C, strain pex11, hits give low values 0.689 | locus YOR001W, strain rrp6, hits give low values 0.686 | locus YOR061W, strain CKA2, hits give low values 0.734 | locus YOR069W, strain VPS5, hits give low values 0.775 | locus YOR070C, strain gyp1, hits give low values 0.901 | locus YOR080W, strain dia2, hits give low values 0.553 | locus YOR083W, strain WHI5, hits give low values 0.737 | locus YOR106W, strain vam3, hits give low values 0.367 | locus YOR144C, strain elg1, hits give low values 0.545 | locus YOR184W, strain ser1, hits give low values 0.636 | locus YOR231W, strain MKK1, hits give low values 0.665 | locus YOR265W, strain rbl2, hits give low values 0.871 | locus YOR270C, strain vph1, hits give low values 0.16 | locus YOR290C, strain snf2, hits give low values 0.105 | locus YPL051W, strain arl3, hits give low values 0.525 | locus YPL078C, strain atp4, hits give low values 0.284 | locus YPL106C, strain sse1, hits give low values 0.747 | locus YPL240C, strain hsp82, hits give low values 0.864 | locus YPL241C, strain CIN2, hits give low values 0.841 | locus YPL256C, strain CLN2, hits give low values 0.601 | locus YPR141C, strain kar3, hits give low values 0.607 | locus YPR163C, strain tif3, hits give low values 0.884 | locus YPR167C, strain met16, hits give low values 0.871 | strain wtn01, hits give low values 0.761
inactive: locus YBR021W, strain FUR4, hits give low values 0.921 | locus YDL005C, strain med2, hits give low values 0.978 | locus YDL040C, strain nat1, hits give low values 0.946 | locus YDR001C, strain nth1, hits give low values 0.925 | locus YER110C, hits give low values 1.02 | locus YGL227W, strain vid30, hits give low values 0.954 | locus YGL240W, strain doc1, hits give low values 0.968 | locus YHR094C, strain hxt1, hits give low values 0.98 | locus YJL168C, strain set2, hits give low values 0.966 | locus YKR091W, strain srl3, hits give low values 0.939 | locus YLR102C, strain apc9, hits give low values 1.02 | locus YMR078C, strain ctf18, hits give low values 0.971 | locus YMR125W, strain sto1, hits give low values 0.955 | locus YNL298W, strain CLA4, hits give low values 0.969 | locus YNL307C, strain MCK1, hits give low values 0.959 | locus YOL012C, strain htz1 0.272 | locus YOR136W, strain idh2, hits give low values 0.925 | locus YOR316C, strain cot1, hits give low values 1 | locus YPR119W, strain clb2, hits give low values 1.01
